# From PubChem BioAssay
# A selection: hits, their analogues and other compounds. The true share with any hit is near 19%.
# HT1080NT lethal – kills 2HG-producing HT-1080-NT fibrosarcoma cells; HT-1080-NT fibrosarcoma viability, CellTiter-Glo ATP luminescence, 48 h; Potency, µM (doses to about 46.1 µM), inactives show at the highest dose activity, negative = less viability, usual class: cytotoxic; hit rate 1.6% among 360,000; AID 686970;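 note: NT is the 2HG producing partner of a matched IDH1 knockdown line; 0% = DMSO-treated cells and -100% = media-only wells without cells; nearly all actives have a fitted effect of over 55% in size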
#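 750 cells/well, RPMI + 5% FBS; 2 h settle, compound pin-transfer, 48 h at 37 degrees C. CellTiter-Glo 10 min RT, luminescence. Normalized to DMSO and media-only wells.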
# HT1080 IDH1KD tx – kills HT-1080 cells with IDH1 knockdown; HT-1080 IDH1 knockdown viability, ATP luminescence, 48 h; Potency, µM (titrated, usually from 46.1 µM), inactives show top-dose activity, negative = toxicity, hits mostly cytotoxic; hit rate 2% among 360,000;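 note: 0% = DMSO wells and -100% = cell-free medium wells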
#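 % activity derives from luminescence (CellTiter-Glo), normalised to DMSO and no-cell wells. HT-1080-IDH1KD cells, 750/well, had 48 h compound exposure at 37 °C.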
# TDP1 cell noCPT – qHTS for Inhibitors of human tyrosyl-DNA phosphodiesterase 1 (TDP1): qHTS in cells in absence of CPT; DT40 Tdp1-/- hTDP1 cells, no CPT, ATP luminescence, 48 h; Potency, µM (titrated, usually from 46.2 µM), for inactives: at the top dose activity change, negative = growth inhibition, hits mostly inhibitors; hit rate 15% among 420,000; AID 686978, 2013; note: nearly all actives have a fitted effect of over 55% in size
#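 Growth kinetics read by CellTiter-Glo luminescence after ≥48 hr at 37 °C. Cells: DT40 Tdp1-/- stably carrying human TDP1, 400 per well, compound exposure in the absence of CPT (DMSO vehicle).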
# KB-V1 MDR tox – KB-V1 MDR subline cytotoxicity | KB-V1 MDR cells viability, CellTiter-Glo, 72 h | Potency, µM (titrated, usually from 46.1 µM), usual class: cytotoxic | hit rate 3.4% among 400,000 | AID 1347076; note: nearly all actives have a fitted effect of over 60% in size
#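 Luminescent ATP read-out (CellTiter-Glo, 10 min) measures survival of drug-selected KB-V1 MDR cells after 72 h, 37 degrees C compound exposure. Medium: phenol-red-free DMEM, 10% FBS. Values from fitted concentration-response curves.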
# KB-3-1 tox – KB-3-1 parental cell cytotoxicity; KB-3-1 viability, CellTiter-Glo ATP luminescence, 72 h; Potency, µM (doses to about 46.1 µM), most hits filed as cytotoxic; hit rate 1.4% among 400,000; note: nearly all actives have a fitted effect of over 60% in size
#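 Multi-concentration cytotoxicity screen in KB-3-1 cells grown in DMEM lacking phenol red with 10% FBS. After 72 h at 37 °C with compound, ATP-dependent luminescence was recorded.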
# DT40 TDP1 CPT – growth inhibition of DT40 Tdp1-/-;hTDP1 cells with camptothecin (screen for TDP1 inhibitors); chicken DT40 Tdp1-/-;hTDP1 cells + 20 nM CPT, ATP luminescence, 48 h; Potency, µM (titrated, usually from 46.2 µM), for the others: at the highest dose activity change, negative = growth inhibition, actives largely listed as inhibitors; hit rate 12% among 420,000; note: nearly all actives have a fitted effect of over 55% in size
#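 Chicken DT40 Tdp1-/- cells complemented with human TDP1, 400 cells/well, exposed to compounds plus 20 nM camptothecin for at least 48 h at 37 C; viability read as ATP content by CellTiter-Glo luminescence.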
# * marks the source's active call; other numbers are inactive results; i = inactive; u = inconclusive; x = no result shown; [ ] = remark or other dose. Calls come from the whole dose curve; as a rule, active = well fitted curve in the direction sought with a large enough effect; inconclusive = small, poorly fitted or top-dose-only effect, or another doubt; inactive = no such curve, though single readings can be large; an effect the other way counts as inactive or inconclusive. Unless noted, % is set by controls: 0 for no effect and ±100 for the full control effect; potency is the fitted concentration of half-maximal effect.
SMILES,HT1080NT lethal,HT1080 IDH1KD tx,TDP1 cell noCPT,KB-V1 MDR tox,KB-3-1 tox,DT40 TDP1 CPT
O=C(Nc1cccc(-c2nc3ccccc3o2)c1)c1cccc2c(Cl)cccc12,x,x,x,i,i,x
Cc1noc(C)c1COc1ccc(C(=O)N2CCN(S(=O)(=O)c3ccc(Cl)cc3)CC2)cc1,-5.1%,0.3%,8.3%,i,i,-7.2%
CC(=O)c1cccc(OCC(=O)Nc2ccccc2N2CCOCC2)c1,0.3%,-0.5%,u,u,i,18.4µM*
Cc1cccc(-n2c(=O)c3c4c(sc3n3c(C)nnc23)CCCC4)c1,x,x,-18.7%,i,i,u
COc1cn(CC(=O)Nc2c(C)cc(C)cc2C)c(CN2CCCCC2)cc1=O,x,x,-8.8%,x,x,13.8%
COc1ccc(-n2nc3c(c2NC(=O)COc2ccccc2F)CS(=O)(=O)C3)cc1,0.1%,4.3%,0.3%,i,i,0.1%
COc1ccc(C(=O)/C(C#N)=N/Nc2ccccc2[N+](=O)[O-])cc1,2.59µM*,2.31µM*,1.84µM*,i,u,2.31µM*
O=C(CSc1ccc(F)cc1)NC12CC3CC(CC(C3)C1)C2,4.9%,-15.7%,u,i,i,u
N#Cc1ccc(-c2nc3ccc(Cl)cn3c2Cc2cccc(F)c2)cc1,-5.3%,u,u,i,i,u
O=c1cc(O)c2c([nH]1)CCC2,x,x,-12.3%,i,u,-5.3%
COc1ccc(NC(=O)CSC2=C(C#N)C(c3ccco3)C3=C(CCCC3=O)N2)c(OC)c1 (configuration not stated),2.9%,11.0%,1.6%,i,i,1.1%
COc1ccc(CCNc2ncnc3sc(C(=O)N4CCCCC4)c(C)c23)cc1OC,x,x,18.4µM*,x,x,0.4%[9.04 µM]
CNc1nc(Cl)nc2c1ncn2-c1ccccc1,-11.9%,-9.5%,-6.9%,6.51µM*,14.6µM*,10.4%
CC1(Cc2cccc(C#N)c2)C(=O)Nc2c(Cl)cccc21 (configuration not stated),9.5%,7.2%,-26.2%,i,i,-20.2%
OC(COc1ccc2ccccc2c1Br)Cn1ccnc1 (configuration not stated),-20.2%,-22.6%,20.6µM*,i,u,u
CC(C)c1ccc(S(=O)(=O)N2CCC(C(=O)N3CCN(c4cccc(Cl)c4)CC3)CC2)cc1,-13.6%,-14.3%,u,i,i,25.9µM*
N#C/C(=C\C1CC=CCC1)c1nc2ccccc2[nH]1 (configuration not stated),u,u,u,13µM*,u,-13.2%
CCCCN(C=O)c1c(CC)nc2ccc(C(=O)NCCc3c[nH]c4ccccc34)cn12,-14.2%,-20.8%,u,i,i,u
CC(C)C(=O)Nc1cccc(-c2csc(-c3ccccc3)n2)c1,u,u,u,i,i,u
CCOc1ccc(N2CC(c3nc(-c4cc(OC)c(OC)c(OC)c4)no3)CC2=O)cc1 (configuration not stated),x,x,25.9µM*,i,i,u
C[C@@]12C(C[C@H](O)[C@@]34C[C@@H](CCC13)[C@@H](CO)C4=O)[C@](C)(C(=O)O)CC[C@@H]2O (some centres not stated),29.1µM*,u,u,i,i,u
CCOC(=O)c1ccc(N2CCN(c3cc(Cl)ccc3C)CC2)c(NC(=O)Nc2ccc(OCC)cc2)c1,x,x,13µM*,x,x,u
COC(=O)[C@@]12CCCN1[C@H](c1ccc(-c3ccc4c(c3)OCO4)cc1)[C@H]1C(=O)N(C)C(=O)[C@H]12,8.7%,-3.0%,u,i,i,u
CNS(=O)(=O)c1cc(NC(=O)c2cncn2-c2ccccc2)ccc1C,21.1%,-1.5%,-4.0%,i,i,-3.2%
Cc1nc2nncn2c(Nc2ccc(F)cc2)c1C,x,x,9.2µM*,i,i,16.4µM*
CCOP(=O)(OCC)c1nc(-c2ccccc2)oc1N1CCCCC1,-0.3%,15.1%,16.4µM*,i,i,20.6µM*
